# In PubChem BioAssay AID1851 (National Center for Advancing Translational Sciences (NCATS), 2009):
# Values joined by “and” are separate entries in the source; they are usually repeats but may differ in a detail not shown here. Equal entries are not always repeated. The whole screen tested about 16,000 compounds, of which about 5,800 (36%) were called active. Inconclusive results (about 23%) are left out. Some of the results follow. A number with no mark means an inactive call. The call rests on the fitted dose curve; in most records, active means well fitted curve in the direction sought with a large enough effect; inconclusive means small, poorly fitted or top-dose-only effect, or effect the other way; inactive means no such curve, though single readings can be large or run the other way.
# Target: Cytochrome P450 2C19 (Homo sapiens) (UniProt P33261)
# Assay: Cytochrome panel assay with activity outcomes
# Conditions: recombinant CYP, pro-luciferin dealkylation, luminescence, p450-cyp2c19; series mostly up to 57.1 µM
# On the % scale 0 is the no-effect control and ±100 the full control effect.
# Cytochrome P450 2C19 (Homo sapiens), sequence (P33261 whole entry, looked up): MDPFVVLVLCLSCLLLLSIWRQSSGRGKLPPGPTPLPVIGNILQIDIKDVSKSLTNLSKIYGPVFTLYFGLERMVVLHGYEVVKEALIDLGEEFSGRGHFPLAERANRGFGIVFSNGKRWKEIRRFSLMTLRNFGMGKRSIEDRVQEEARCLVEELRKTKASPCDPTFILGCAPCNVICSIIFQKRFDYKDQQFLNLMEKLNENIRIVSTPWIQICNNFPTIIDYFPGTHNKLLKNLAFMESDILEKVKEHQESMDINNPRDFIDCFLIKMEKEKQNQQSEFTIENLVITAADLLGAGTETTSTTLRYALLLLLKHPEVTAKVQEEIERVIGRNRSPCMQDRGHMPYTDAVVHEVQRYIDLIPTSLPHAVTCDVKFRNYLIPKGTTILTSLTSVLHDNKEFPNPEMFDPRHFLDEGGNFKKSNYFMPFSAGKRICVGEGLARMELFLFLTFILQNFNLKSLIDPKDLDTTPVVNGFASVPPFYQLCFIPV
SMILES,AC50,"activity, negative = inhibition"
Nc1nonc1-n1nncc1-c1ccccc1,6.31 µM (active),–
COc1cc2c(CCNC(C)=O)c[nH]c2cc1Cl,5.01 µM (active),–
CN1CCC2(CC1)CCN(S(=O)(=O)c1ccccc1)CC2,inactive,–
Cc1nnc(S(=O)(=O)c2ccc(N=Nc3c(N)nc(N)nc3N)cc2)s1,–,32.1% [at 11.4 µM]
Cc1cc(NC(=O)Nc2ccc3c(ccn3C)c2)sn1,3.16 µM (active),–
Cn1c(=O)c2c(ncn2C[C@@H](O)CO)n(C)c1=O,inactive,–
COc1ccccc1NS(=O)(=O)c1cccc(C(=O)OCC(=O)Nc2cc(C)on2)c1,7.94 µM (active),–
C[C@@](N)(Cc1c[nH]c2ccccc12)C(=O)O,–,34.7% [at 11.4 µM]
Cc1nc2ccccn2c1C(=O)CSc1ccccc1Cl,2.82 µM (active),–
C=CC[C@@H]1C=C[C@H](O/N=C(\C)CCN2CCCc3nc(C)c(C)cc32)[C@H](CO)O1,–,29.1% [at 11.4 µM]
Cc1cc(F)ccc1S(=O)(=O)Nc1ccccc1C(=O)Nc1ccccc1N1CCOCC1,1.58 µM (active),–
CC(C)=CCC/C(C)=C/CO/N=C1/[C@H]2O[C@@H]2[C@@H](O)[C@H]2[C@H]1CCn1c(=O)n(-c3ccccc3)c(=O)n12,–,18.2% [at 11.4 µM]
CCN(CC)C[C@@H](O)c1ccc2ccc3ccccc3c2c1,–,-3.19% [at 11.4 µM]
CCc1cc2c(nc1CC)CCN(CC/C(C)=N/O[C@@H](C)c1cn([C@H](CO)Cc3ccccc3)nn1)C2,–,-17.2% [at 11.4 µM] and -16.8% [at 11.4 µM]
COC(=O)C1=C(C)NC2=C(C(=O)CCC2)C1c1cn(Cc2ccc(Cl)cc2Cl)nc1-c1ccccc1 (configuration not stated),2.24 µM (active),–
O=[N+]([O-])c1ccc(C2=Nn3c(nnc3-c3ccc(Cl)cc3)SC2)o1,2.51 µM (active),–
Cc1c(C2CCN(CCc3ccccc3)CC2)noc1-c1ccc(Cl)cc1,inactive,–
O=C(NCCc1ccccc1)N1c2ccccc2Sc2ccccc21,2.82 µM (active),–
O=C(COc1ccccc1-c1ccccc1)N/N=C/c1cccc2ccccc12,2.24 µM (active),–

SMILES,AC50,"activity, negative = inhibition"
N#Cc1ccccc1Sc1ccccc1N,2.82 µM (active),–
Cc1c(NC(=O)/C=C/c2cn(-c3ccccc3)nc2-c2ccc(F)cc2)c(=O)n(-c2ccccc2)n1C,inactive,–
CC1=NN(c2ccccc2)C(=O)[C@@H]1N=Nc1ccc(S(N)(=O)=O)cc1,–,20.1% [at 11.4 µM]
CN(C)c1ccc(/C=N\NC(=O)c2cnc3ccccc3c2)cc1,–,21.3% [at 11.4 µM]
CCOC(=O)N/N=C1/C[C@@H](O)[C@@H](O)[C@@H]2[C@@H]3C(=O)N(Cc4ccc5c(c4)OCO5)C(=O)[C@H]3CC[C@H]12,–,-2.19% [at 11.4 µM]
CO[C@H]1C[C@@H](O[C@@H]2[C@H](C)[C@H](O[C@@H]3O[C@@H](C)C[C@@H](N(C)C)[C@@H]3O)[C@H](C)C[C@]3(CO3)C(=O)[C@H](C)[C@H](O)[C@H](C)[C@H](C)OC(=O)[C@@H]2C)O[C@@H](C)[C@H]1O,inactive,–
O=C(N/N=C/c1ccc(OCc2ccccc2)cc1)c1cccs1,2.51 µM (active),–
COc1ccc(CNc2ncncc2-c2cccc(C#N)c2)c(OC)c1,5.01 µM (active),–
CCC(=O)Nc1cc2c(cc1C(=O)c1ccccc1)OCCO2,14.1 µM (active),–
CCOC(=O)CSC1=C(C#N)C(C)C2=C(CCCC2=O)N1 (configuration not stated),0.708 µM (active),–
C[C@@H]1CCC[C@H](C)N1NC(=O)c1ccc(Cl)c(S(N)(=O)=O)c1,inactive,–
C=CCN1CCc2c(cc(O)c(O)c2Cl)[C@H](c2ccccc2)C1,inactive,–
CC(Oc1ccccc1)c1ccnn1S(=O)(=O)c1ccccc1 (configuration not stated),2 µM (active),–
Cc1ccccc1[C@@H](OCCN(C)C)c1ccccc1,inactive,–
COc1ccccc1OCC(=O)NNC(=O)c1cnccn1,inactive,–
NC1(C(=O)O)CC(C(=O)O)C1 (configuration not stated),inactive,–
COC(=O)c1ccc(Oc2nc(N(C)C)nc(N3CCOCC3)n2)cc1,14.1 µM (active),–
O=C(N/N=C/C1CCCCC1)c1ccccn1,inactive,–
COc1ccc(-c2nn3cnnc3s2)cc1OC,8.91 µM (active),–

SMILES,AC50,"activity, negative = inhibition"
Cc1noc(C)c1C(=O)N1CCC2(CCN(C(=O)NC(C)C)CC2)CC1,inactive,–
CSc1ccc(S(=O)(=O)Nc2ccc3c4c(cccc24)CC3)cc1,0.447 µM (active),–
COC(=O)N1CCC2(CC1)CCN(c1ncccn1)CC2,inactive,–
COc1ccc(C2/C(=C(/O)c3ccccc3)C(=O)C(=O)N2c2ccccn2)c(OC)c1 (configuration not stated),inactive,–
CCOC(=O)c1[nH]c(C)c(/C(O)=C2\C(=O)C(=O)N(CCN3CCOCC3)C2c2cccs2)c1C (configuration not stated),8.91 µM (active),–
CC(=O)c1sc(N)c(C(=O)OC(C)C)c1C,1.58 µM (active),–
COc1ccc(C(=O)N/N=C(\C)Cn2nc([N+](=O)[O-])cc2C)cc1,inactive,–
Cc1ccc(CS(=O)(=O)CCC(=O)NCc2ccccn2)cc1,inactive,–
O=C(O)c1ccccc1C(=O)Nc1nccs1,inactive,–
Cc1ccc2c(c1)N(CC(=O)NCc1cccs1)C(=O)C(C)O2 (configuration not stated),2.51 µM (active),–
O=C(Nc1cccc(F)c1)N1CCC2(CC1)CCN(C(=O)c1csnn1)CC2,inactive,–
O=C(c1cc(C(F)(F)F)cc(C(F)(F)F)c1)N1CCC[C@@]2(CCN(Cc3ccncc3)C2)C1,0.2 µM (active),–
Cc1ccc(S(=O)(=O)NCCC(=O)NCc2ccccc2)cc1,20 µM (active),–
Oc1c(Cl)cc(CN(Cc2cc(Cl)c(O)c(Cl)c2)C2CCCCC2)cc1Cl,–,-4.32% [at 11.4 µM]
c1ccc(N2CCN(CCCOc3ccc4c(c3)OCO4)CC2)cc1,5.01 µM (active),–
OCCN(CO)CO,–,0.957% [at 11.4 µM]
N=C1[C@@H](O)[C@]2(I)c3ccccc3N3C(=N)[C@H](O)[C@@H]4c5ccccc5N1[C@@H]4[C@@H]32,3.16 µM (active),–
Cc1ccccc1NS(=O)(=O)c1cc(C(=O)Nc2cccc(N(C)S(C)(=O)=O)c2)ccc1C,3.55 µM (active),–
CSc1nnc(-c2ccc(Cl)cc2Cl)o1,25.1 µM (active),–
